# Data published in PubChem BioAssay (NCI).
# About 83,000 compounds went through this panel and 20% of them were active in at least one assay; those are over-represented in the sample as a whole.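 Each cell line was grown in a 96-well plate and treated with one concentration of compound for 48 hours. Values below 10 were considered active.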 A number with no mark means an inactive call. The source made the active and inactive calls.
# Test system: RPMI-8226 leukemia
# Assay: NCI-60 one-dose screen, 48 h (100 = growth as untreated, 0 = no growth, -100 = all killed)
# Settings: 10 µM unless noted
row,Compound,growth
1,Clc1ccc(-c2nnc(-c3ccco3)o2)cc1,93.8%
2,CC1(C)N=C(N)N=C(N)N1c1ccc(Cl)c(Cl)c1,48.2%
3,O=C1CSC(c2ccc(O)cc2)N1c1nnc(Cn2cnnc2)o1 (stereo not drawn),62%
4,Nc1ccc2c(S(=O)(=O)O)ccc(S(=O)(=O)O)c2c1,95.7%
5,NC(N)=N/N=C/c1ccc(Br)cc1,21.5%
6,N#Cc1c(N)nc2c(nnn2-c2cccc(Br)c2)c1N,86.8%
7,C=C(C=O)C1CCC2(C(=O)O)CCC3(C)C(CCC4C5(C)CCC(O)C(C)(C)C5CCC43C)C12 (stereo not drawn),-12.7% (active)
8,O=C1Nc2ccccc2SC1c1ccccc1Cl (stereo not drawn),75%
9,CCOC(=O)c1sc2ccc(NCc3nc[nH]c3C)cc2c1NC(=O)c1cc(OC)c(OC)c(OC)c1,80.1%
10,COc1cc(/C=C/C(=O)c2cccc(-n3cc(-c4ccc(Cl)cc4)[nH]c3=O)c2)cc(OC)c1OC,-27.1% (active)
11,CCCc1cc(=O)oc2c3c(c4c(c12)OC(C)(C)C=C4)O[C@@H](C)[C@H](C)C3=O,56.1%
12,Cc1cc(Cc2cc(C)cc(C(C)(C)C)c2O)c(O)c(C(C)(C)C)c1,32.2%
13,CN(C)c1ccc2cc(-c3ccccc3F)c(N)nc2c1,25.2%
14,CCN(CC)CCCNC(=O)c1ccc(N)cc1O,94.7%
15,Cc1cn(C2CCCCC2)c(=O)[nH]c1=O,114%
16,Cc1c2c(cn1Cc1ccccc1)CCc1cn(C)nc1-2,40.9%
17,COc1cc(C(=O)/C=C/c2c(C(F)(F)F)nc3ccccn23)cc(OC)c1OC,-14.6% (active)
18,CCCCOC(=O)c1ccc(NC(=O)C(C)N2CCOCC2)cc1 (stereo not drawn),88.1%
19,Cc1c2c(cn1Cc1ccccc1)CCc1cn[nH]c1-2,70.8%
20,COc1ccc(-c2cn(-c3cccc(C(=O)/C=C/c4cc(OC)c(OC)c(OC)c4)c3)c(=O)[nH]2)cc1,-45.8% (active)

row,Compound,growth
1,CSc1ccc(Cl)c(C(=O)Nc2sccc2C(N)=O)c1,95.3%
2,CC(=O)Nc1cccc(C2=CC(c3ccc(C)cc3)n3ncnc3N2)c1 (stereo not drawn),73.8%
3,O=C(O)CC1Sc2ccccc2NC1=O (stereo not drawn),96%
4,COc1ccc(-c2nc3ccccn3c2/C=C/C(=O)c2cc(OC)c(OC)c(OC)c2)cc1,29.8%
5,Cc1cccc(-c2cc(O)c(C(=O)N3CCOCC3)s2)c1,41.7%
6,CCC(=O)OC1=C(C)SC2=NC(c3ccc(Cl)c(Cl)c3)=CC(c3cc(OC)c(OC)c(OC)c3)N21 (stereo not drawn),95.8%
7,COc1ccc(NC(=O)C(=O)c2c[nH]c3ccc(F)cc23)cc1,92.7%
8,COc1ccc(/C(C)=C(\c2ccc(Cl)cc2)c2ccc(OCCN3CCCCCC3)cc2)cc1F,-9.96% (active)
9,CC/C=C/[C@@H]1C=C[C@@H]2CCC[C@H]2[C@@H]1CC[C@H](O)[C@H](C)N,-50.2% (active)
10,O=C1CSC(c2ccccc2Cl)N1c1nnc(Cn2cnnc2)o1 (stereo not drawn),55.1%
11,COc1ccc(-c2nc3ncccn3c2/C=C/C(=O)c2cc(OC)c(OC)c(OC)c2)cc1,-32.2% (active)
12,C=C(C=O)[C@@H]1CC=C(C=O)CC1,-36.6% (active)
13,CC(c1ccc(-n2cccn2)cc1)c1cnc(N2CCc3ccc(C(N)=O)cc3C2)s1 (stereo not drawn),34.5%
14,COc1cc(C(=O)/C=C/c2c(-c3ccc(F)cc3)nc3ncccn23)cc(OC)c1OC,11.3%
15,CNC=O,103%
16,CCOC(=O)c1c2c(c(C)n1C)-c1nn(Cc3ccc(OC)cc3)cc1CC2,77.8%
17,Cc1ccccc1NC(=O)CN(C)C,111%
18,COc1cc(/C=C/C(=O)c2cccc(-n3cc(-c4ccccc4)[nH]c3=O)c2)cc(OC)c1OC,-39.4% (active)
19,O=C(CC1Sc2ccccc2NC1=O)NNc1ccc(F)cc1 (stereo not drawn),78.7%

# Test system: OVCAR-8 ovarian
# Assay: as above
# Settings: 10 µM unless noted
row,Compound,growth
1,CC1(C)N=C(N)N=C(N)N1c1ccc(Cl)c(Cl)c1,28.7%
2,Nc1ccc2c(S(=O)(=O)O)ccc(S(=O)(=O)O)c2c1,91.6%
3,C=C(C=O)C1CCC2(C(=O)O)CCC3(C)C(CCC4C5(C)CCC(O)C(C)(C)C5CCC43C)C12 (stereo not drawn),16.8%
4,COc1cc(/C=C/C(=O)c2cccc(-n3cc(-c4ccc(Cl)cc4)[nH]c3=O)c2)cc(OC)c1OC,29.3%
5,Cc1cc(Cc2cc(C)cc(C(C)(C)C)c2O)c(O)c(C(C)(C)C)c1,33.9%
6,Cc1c2c(cn1Cc1ccccc1)CCc1cn(C)nc1-2,86.5%
7,COc1cc(C(=O)/C=C/c2c(C(F)(F)F)nc3ccccn23)cc(OC)c1OC,3.68% (active)
8,Cc1c2c(cn1Cc1ccccc1)CCc1cn[nH]c1-2,94.6%
9,COc1ccc(-c2cn(-c3cccc(C(=O)/C=C/c4cc(OC)c(OC)c(OC)c4)c3)c(=O)[nH]2)cc1,12.4%
10,COc1ccc(-c2nc3ccccn3c2/C=C/C(=O)c2cc(OC)c(OC)c(OC)c2)cc1,30.6%
11,COc1ccc(-c2nc3ncccn3c2/C=C/C(=O)c2cc(OC)c(OC)c(OC)c2)cc1,9.62% (active)
12,COc1cc(C(=O)/C=C/c2c(-c3ccc(F)cc3)nc3ncccn23)cc(OC)c1OC,48.3%
13,CCOC(=O)c1c2c(c(C)n1C)-c1nn(Cc3ccc(OC)cc3)cc1CC2,100%
14,COc1cc(/C=C/C(=O)c2cccc(-n3cc(-c4ccccc4)[nH]c3=O)c2)cc(OC)c1OC,12.5%
